Results on 40 compounds are retold here after PubChem BioAssay (NCATS).

Inconclusive results are not listed. Unmarked numbers belong to inactive results. The call rests on the fitted dose curve; in most records, active means well fitted cell-killing curve with a large enough effect; inconclusive means small, poorly fitted or top-dose-only effect; inactive means no such curve, though single readings can be large or run the other way.
On the % scale 0 is the no-effect control and ±100 the full control effect.

A short description of this assay: qHTS of pediatric cancer cell lines to identify multiple opportunities for drug repurposing: Primary screen for A673 cells (AID 1347092). Further: nearly all actives have a fitted effect of over 45% in size. As to conditions: A673 Ewing sarcoma viability, CellTiter-Glo ATP luminescence, 48 h; series mostly up to 46 µM; activity change, negative = cytotoxic: at the top concentration. From the text:
Drug repurposing or repositioning has been offered as a strategy for drug development in oncology programs. This approach has special potential for childhood cancers and other rare or orphan diseases, where the expected return on new drug development has been a disincentive to pharmaceuticals. […] In this project we exploit the poly-pharmacology of drugs to discover new indications via phenotypic screening of a panel of 19 well-characterized cell lines derived from solid tumors seen in children and adolescents. The goal is to identify approved drugs with previously unrecognized anticancer properties that has the potential to reveal new mechanisms and biological processes involved in carcinogenesis or drug resistance. We employed a titration-based paradigm (quantitative high-throughput screening or qHTS), where all compounds were tested at multiple concentrations for their effect on cell viability. Concentration-response curves (CRCs) were derived directly from the primary screen, and both potency and efficacy values were used to identify compounds with robust bioactivity profiles. We screened the NIH Chemical Genomics Center (NCGC) Pharmaceutical Collection (NPC) and Mechanism Interrogation Plate (MIPE) small molecule collections of approved and investigational compounds against these cell lines; and measured metabolically active cells after 48 hours of compound treatment as a proxy for cell viability. […] Assay Submitter: Nathalia J. Martinez, National Center for Advancing Translational Sciences, National Institutes of Health, Rockville, MD, USA; email: natalia.martinez@nih.gov. Shen, M et al. Quantitative high-throughput phenotypic screening of pediatric cancer cell lines identifies multiple opportunities for drug repurposing. Oncotarget 2017 Dec 19;9(4):4758-4772. PMID 29435139.
The cells were obtained from University of North Carolina (UNC), Pediatric Preclinical Testing Program (PPT), and Coriell Institute (CI). qHTS cell viability assay: Cells were assayed in growth media at a density of 500-1,000 cells/well. Five microliters of cells were dispensed into 1,536-well, white, solid-bottom, TC-treated plates (Greiner Bio One) using a multidrop dispenser and incubated at 37 degrees C, 5% CO2, under a humidified atmosphere for 5 hours. Twenty-three nanoliters of compounds and controls (neutral control DMSO or positive control bortezomib at final concentration of 2.3 uM) were subsequently transferred by Kalypsys pintool. For primary screens, the MIPE collection was tested at 11-point dilutions (final concentrations range from 0.78 nM to 46 µM) and the NPC collection at 8-point dilutions (final concentrations range from 0.59 nM to 46 µM). Compounds tested in follow-up screens were assayed at 11-point dilutions. Cells were incubated for 48 hours, followed by addition of 3 uL of CellTiter-Glo (Promega). After a 15min incubation at room temperature, samples were analyzed for luminescence intensity using a ViewLux High-throughput CCD imager equipped with clear filters.
On the technique in general: qHTS replaces the single test concentration by a dilution series.
As to `CNCc1ccccc1`, the “activity change, negative = cytotoxic” value was -3.41%.
As for `CC(=O)N[C@@H](CC(C)C)C(=O)O`, the figure is 2.23%.
For the compound `CO[C@@]1(NC(=O)C(C(=O)O)c2ccc(O)cc2)C(=O)N2C(C(=O)O)=C(CSc3nnnn3C)CO[C@@H]21` (stereo not given in full), the “activity change, negative = cytotoxic” value is 8.1%.
Consider `Cc1cc(C)c(NC(=O)CN(CC(=O)O)CC(=O)O)c(C)c1Br`, for which the “activity change, negative = cytotoxic” value is 9.88%.
As for `O=C(CN1CCNCC1)NC1CCCCC1`, the figure is -6.66%; as for `NC(N)=NS(=O)(=O)c1ccc(N)cc1`, 4.07%; as for `Cn1c(=O)c2c(ncn2CCO)n(C)c1=O`, -26.8%.
As for `CCCCCCCCCCOc1cc2c(=O)c(C(=O)OCC)c[nH]c2cc1OCC`, the figure is -6.98% [at 4.84 µM]; as for `O=C(/C=C/c1ccc(O)c(O)c1)O[C@@H]1C[C@@](OC(=O)/C=C/c2ccc(O)c(O)c2)(C(=O)O)C[C@@H](O)[C@@H]1O`, 13.3%.
`CCN1CC(CCN2CCOCC2)C(c2ccccc2)(c2ccccc2)C1=O` (stereo not given): the “activity change, negative = cytotoxic” value is -7.93%.
As to `NC(=O)NC1NC(=O)NC1=O` (stereo not given), the “activity change, negative = cytotoxic” value is 3.53%.
For `CC1CCc2cc(F)cc3c(=O)c(C(=O)O)cn1c23` (stereo not given) the value was 6.11%.
As for `C=CCN1C[C@H](C(=O)N(CCCN(C)C)C(=O)NCC)C[C@@H]2c3cccc4[nH]cc(c34)C[C@H]21`, the figure is -7.37%; as for `Cc1c(Cn2ccnc2)c2ccccc2n1CCC(=O)O`, -0.656%.
For `O=C(O)c1ccccc1C(=O)Nc1ccc(S(=O)(=O)Nc2nccs2)cc1` the value was -23.3%; for `O=C(NCN1CCOCC1)c1cnccn1`, -10.9%; for `CC[N+](C)(CC)CCOC(=O)C1c2ccccc2Oc2ccccc21`, 12.5%.
On to `Cc1cc(C)nc(NS(=O)(=O)c2ccc(N)cc2)n1`, for which the “activity change, negative = cytotoxic” value is -14.2%.
Turning to `COC(=O)N/N=C/c1c[n+]([O-])c2ccccc2[n+]1[O-]`, the “activity change, negative = cytotoxic” value is -12.8%.
As for `Cc1c(NC(C)C)c(=O)n(-c2ccccc2)n1C`, the figure is 2.3%.
As for `COc1ccc(NS(=O)(=O)c2ccc(N)cc2)nn1`, the figure is -1.28%.
Turning to `NS(=O)(=O)c1ccc(NC(=O)CCC(=O)O)cc1`, the “activity change, negative = cytotoxic” value is -4.08%.
As for `COc1cc(C(=O)NCCCCCC(=O)O)cc(OC)c1OC`, the figure is -7.73%.
As for `COc1ccc2cc(CCC(C)=O)ccc2c1`, the figure is 7.94%; as for `NS(=O)(=O)c1cc(-c2nn[nH]n2)c(NCc2cccs2)cc1Cl`, 5.09%; as for `C/C=C/C(=O)N(CC)c1ccccc1C`, -5.38%.
As for `CC(C)c1cc2c(cc1S(=O)(=O)O)[C@@]1(C)CCC[C@@](C)(C(=O)O)[C@@H]1CC2`, the figure is 12.2%.
Turning to `OC[C@@H](O)[C@@H](O)[C@H](O)[C@H](O)CO`, the “activity change, negative = cytotoxic” value is 19.6%.
Turning to `OCCN1C[C@H](O)[C@@H](O)[C@H](O)[C@H]1CO`, the “activity change, negative = cytotoxic” value is 8.7%.
For `O=C(O)[C@@H]1[C@H]2C[C@H]3c4[nH]c5ccccc5c4CCN3C[C@@H]2CC[C@@H]1O` the value was -30%; for `O=C(O)C(S)C(S)C(=O)O` (stereo not given), -4.14%.
As for `CCOc1ccc(C(=O)OCCN(CC)CC)cc1`, the figure is -7.98%; as for `Cc1ccsc1/C=C/C1=NCCCN1C`, 6.38%.
As for `FC(F)(F)C(Cl)Br` (stereo not given), the figure is 2.69%; as for `CC1(C)[C@@H](OC(=O)CCC(=O)O)CC[C@]2(C)[C@H]3C(=O)C=C4[C@@H]5C[C@@](C)(C(=O)O)CC[C@]5(C)CC[C@@]4(C)[C@]3(C)CC[C@@H]12`, 13.4%; as for `Cc1c(C)c2c(c(C)c1OC(=O)c1cccnc1)CC[C@@](C)(CCC[C@H](C)CCC[C@H](C)CCCC(C)C)O2`, -3.63%.
For `c1ccc2[nH]ccc2c1`, the “activity change, negative = cytotoxic” value was -1.36%.
As for `CC(=O)N(CC(O)CO)c1c(I)c(C(=O)NCC(O)CO)c(I)c(C(=O)NCC(O)CO)c1I` (stereo not given), the figure is 7.66%; as for `COc1ccccc1OC(=O)Oc1ccccc1OC`, 5.55%; as for `C[n+]1ccccc1/C=N/O`, 10.3%.
